The values that follow come from PubChem BioAssay (NCATS).

Records with an inconclusive call do not appear. Entries that show only a call come without a potency. Calls of active or inactive are those of the source. Calls come from the whole dose curve; as a rule, active = well fitted curve in the direction sought with a large enough effect; inconclusive = small, poorly fitted or top-dose-only effect, or another doubt; inactive = no such curve, though single readings can be large; an effect the other way counts as inactive or inconclusive.

Test [1] addresses Glutathione peroxidase 1 (Homo sapiens) (UniProt P07203). Nature of the test: Primary qHTS Assay for Inhibitors of Recombinant Selenoprotein Glutathione Peroxidase 1 (GPX1) (AID 1845191). Note: nearly all actives have a fitted effect of over 65% in size. The conditions noted are these: outcome: dose series up to 48.8 µM. The gist of the method: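 GR-coupled readout: NADPH consumption tracked by fluorescence, ex 340/em 450 nm, at t=0 and after 15 min at RT. Final mix 10 nM GPX1, 1 mM GSH, 0.5 mM CHP, 0.5 mM NADPH, 100 nM GR, 0.01% BSA, following 30 min enzyme–compound preincubation.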
(In qHTS, concentration-response curves come from the screen itself.)

The target in test [2] is Luciferin 4-monooxygenase (Photinus pyralis) (UniProt P08659). Nature of the test: Primary firefly luciferase (FLuc) qHTS assay for identification of artifact compounds. (AID 1845220). Note: nearly all actives have a fitted effect of over 60% in size. The note with it: outcome: dose series up to 54.1 µM. The gist of the method:
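Enzymatic FLuc inhibition assay: compounds pre-exposed to luciferin/ATP (10 uM each) for 15 min, then purified P. pyralis enzyme at 10 nM added. Read-out: luminescence at 5 min.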

Test [3] can be described thus: Primary fluorescence-based thiol-reactive (MSTI) qHTS assay for identification of artifact compounds. (AID 1845221).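 Note: series mostly up to about 54 µM; thiol-reactive compounds lower the probe fluorescence signal; nearly all actives have a fitted effect of over 65% in size.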 The gist of the method:
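Probe: MSTI 4 uM, PBS pH 7.4, 2% DMSO. Incubation 1 h, RT, light-protected. Readout fluorescence 525/598 nm.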

The subject of test [4] is Nanoluciferase (engineered Oplophorus gracilirostris luciferase). Kind of test: Primary Nanoluciferase (NLuc) qHTS assay for identification of artifact compounds. (AID 1845222).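 Note: NLuc secreted into diluted conditioned medium of S16 cells; series mostly up to about 54 µM.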 The gist of the method:
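S16 cell supernatant NLuc, 1:55; cpds qHTS; 15 min RT dark; Nano-Glo substrate 1:100, 5 min; luminescence; Hill fit of % inhibition.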

Test [5] can be described thus: Primary redox qHTS assay for identification of artifact compounds. (AID 1845223). The gist of the method:
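Redox-cycling detection via DTT (250 uM final) oxidation coupled to Amplex Red (25 uM)/HRP (250 mU/mL) in HBSS. 15 min preincubation plus 30 min after DTT, room temperature. Ex/Em 525/598 nm; 4-parameter Hill fit against DMSO and 10 uM DA3003.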

The target of test [6] is Phospholipid hydroperoxide glutathione peroxidase GPX4 (Homo sapiens) (UniProt P36969). Nature of the test: Primary qHTS Assay for Inhibitors of Recombinant Selenoprotein Glutathione Peroxidase 4 (GPX4) (AID 1845192). Note: nearly all actives have a fitted effect of over 65% in size. The gist of the method: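 Steps: GPX4 plus compound, 30 min RT; add GR/GSH/NADPH master mix; start with cumene hydroperoxide; read 340/450 nm fluorescence at 0 and 15 min. Finals were 200 nM GPX4, 1 mM GSH, 0.5 mM CHP, 0.5 mM NADPH, 100 nM GR.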
Sequence of Phospholipid hydroperoxide glutathione peroxidase GPX4 (Homo sapiens) (P36969 whole entry, looked up): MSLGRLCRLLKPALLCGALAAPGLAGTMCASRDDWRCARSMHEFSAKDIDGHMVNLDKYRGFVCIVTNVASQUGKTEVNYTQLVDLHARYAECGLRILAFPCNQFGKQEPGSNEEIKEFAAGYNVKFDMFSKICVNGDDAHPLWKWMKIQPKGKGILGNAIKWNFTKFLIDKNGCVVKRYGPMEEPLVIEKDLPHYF

Sequence of Glutathione peroxidase 1 (Homo sapiens) (P07203 whole entry, looked up): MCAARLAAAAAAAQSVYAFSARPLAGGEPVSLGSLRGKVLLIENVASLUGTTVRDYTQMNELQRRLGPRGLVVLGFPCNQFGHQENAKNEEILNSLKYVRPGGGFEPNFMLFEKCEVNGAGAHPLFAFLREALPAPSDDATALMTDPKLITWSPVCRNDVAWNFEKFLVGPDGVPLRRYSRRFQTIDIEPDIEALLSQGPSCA

As to `CC(C)(O)C(Cl)(Cl)Cl`, the result in test [1] was inactive.
Still for that read-out and setting: the value for `Nc1ccccc1C(=O)OCC(O)CO` (stereo unspecified) was “inactive”.
With `CC[C@H]1C[C@H]2[C@@H]3CCC4=CC(=O)CC[C@@H]4[C@H]3CC[C@]2(C)[C@H]1O`, the outcome in test [1], in test [2], in test [3], in test [4] and in test [5] was inactive.
Regarding `CC(C(O)c1ccccc1)N(C)C/C=C/c1ccccc1` (stereo unspecified), the outcome in test [1] was inactive. In addition, the Potency entry in test [6] is “inactive”.
As for `CCCOC(=O)Cc1ccc(OCC(=O)N(CC)CC)c(OC)c1`, the result in test [1], in test [2], in test [3], in test [4] and in test [5] was inactive.
`CCCCCCCCC(=O)NCc1ccc(O)c(OC)c1`: the result in test [1] was inactive.
Consider `CCOC(=O)NC(C)(C)Cc1ccc(Cl)cc1`, for which the outcome in test [1], in test [2], in test [3], in test [4] and in test [5] was inactive.
As for `CC(C)C(Br)C(=O)NC(N)=O` (stereo unspecified), the outcome in test [1] was inactive. Moreover, the Potency entry in test [6] was “inactive”.
Consider `Cc1c(Cl)c(=O)oc2cc(OP(=O)(OCCCl)OCCCl)ccc12`, for which the Potency result in test [6] was “inactive”.
On to `COc1ccc2c(C(=O)c3ccc(Cl)cc3)c(C)n(CC(=O)O)c2c1`, for which the outcome in test [1], in test [2], in test [3] and in test [4] was inactive. Further, in test [6], the Potency result was “inactive”.
For the compound `C[C@@H]1CN(C2CCC(C#N)(c3ccc(F)cc3)CC2)CC[C@]1(C(=O)O)c1ccccc1` (stereo partly specified), the result in test [1] was inactive. Also, in test [6], the Potency result is “inactive”.
Consider `C[C@H](N)[C@H](O)c1ccc(O)c(O)c1`, for which the result in test [1] was inactive. For the same compound, the Potency entry in test [6] is “inactive”.
Take `CCC1(c2cccc(O)c2)CCCCN(C)C1` (stereo unspecified): the result in test [1] was inactive. For the same compound, in test [6], the Potency result is “inactive”.
`CC(Cc1ccccc1)NCc1ccccc1Cl` (stereo unspecified): the outcome in test [1] was inactive.
Turning to `C=CCOC(Cn1ccnc1)c1ccc(Cl)cc1Cl` (stereo unspecified), the outcome in test [1] was inactive. For the same compound, the Potency entry in test [6] was “inactive”.
As to `COc1ccc(CN2CCNCC2)c(OC)c1OC`, the result in test [1] was inactive.
As for `CCCCC1C(=O)NC(=O)N(C2CCCCC2)C1=O` (stereo unspecified), the result in test [1], in test [2], in test [3], in test [4] and in test [5] was inactive.
Regarding `O=C(O)CCCCCCNC1c2ccccc2CCc2ccccc21`, the result in test [1], in test [2], in test [3], in test [4] and in test [5] was inactive. In addition, the Potency result in test [6] was “inactive”.
Turning to `CN(C)C(=O)Oc1cc(OC(=O)N(C)C)cc(C(O)CNC(C)(C)C)c1` (stereo unspecified), the outcome in test [1] was inactive. In test [6], the Potency result was “inactive”.
With `COP(=O)(OC)OC=C(Cl)Cl`, the outcome in test [1] was inactive. In addition, the Potency entry in test [6] is “inactive”.
With `O=C(NC(=O)c1c(F)cccc1F)Nc1cc(Cl)c(OC(F)(F)C(F)C(F)(F)F)cc1Cl` (stereo unspecified), the outcome in test [1] was inactive.
For the compound `CCOC(=O)c1ncn2c1CN(C)C(=O)c1c(I)cccc1-2`, the outcome in test [1], in test [2], in test [3], in test [4] and in test [5] was inactive. Further, in test [6], the Potency entry was “inactive”.
As for `CN(C)C(=S)SSC(=S)N(C)C`, the outcome in test [1] was inactive. In test [6], the Potency entry is “inactive”.
With `Clc1ccc(CO/N=C(\Cn2ccnc2)c2ccc(Cl)cc2Cl)c(Cl)c1`, in test [1], the outcome was inactive.
On to `O=C(N[C@@H]1N=C(c2ccccc2F)c2cccc3c2N(CC3)C1=O)c1cc2ccccc2[nH]1`, for which the Potency result in test [6] was “inactive”. Besides, the result in test [3], in test [4] and in test [5] was inactive.
For `C[C@]12Cc3nonc3C[C@@H]1CC[C@@H]1[C@@H]2CC[C@@]2(C)[C@H]1CC[C@]2(C)O`, the result in test [1] was inactive. In addition, in test [6], the Potency result is “inactive”.
With `CC(CC(C(N)=O)(c1ccccc1)c1ccccc1)N(C)C` (stereo unspecified), the result in test [1] was inactive. In addition, the Potency result in test [6] was “inactive”.
As for `CCC(=O)O[C@H]1CC[C@H]2[C@@H]3CCC4=CC(=O)CC[C@]4(C)[C@H]3CC[C@]12C`, the outcome in test [1] was inactive. Also, the Potency result in test [6] is “inactive”.
Consider `CC1=C2[C@H]3OC(=O)[C@@H](C)[C@@H]3CC[C@@]2(C)C=CC1=O`, for which the outcome in test [1] was inactive.
For the compound `C=CC[C@]1(O)CC[C@H]2[C@@H]3CCC4=CC(=O)CCC4=C3C=C[C@@]21C`, in test [1], the outcome was inactive.
`CC(Cc1ccccc1)NCCCCl` (stereo unspecified): the outcome in test [1] was inactive. Moreover, the Potency result in test [6] is “inactive”.
On to `CCOC(=O)c1cncn1C(C)c1ccccc1` (stereo unspecified), for which the result in test [1], in test [2], in test [3], in test [4] and in test [5] was inactive.
In the case of `Clc1ccc(CSC(Cn2ccnc2)c2ccc(Cl)cc2Cl)cc1` (stereo unspecified), the result in test [1] was inactive. In addition, the Potency entry in test [6] is “inactive”.
As to `CCCC[N+]1(C)[C@@H]2CC(OC(=O)[C@H](CO)c3ccccc3)C[C@H]1[C@@H]1O[C@@H]12` (stereo partly specified), the result in test [1], in test [2], in test [3], in test [4] and in test [5] was inactive. Moreover, the Potency result in test [6] was “inactive”.
`C[N+]1(C)[C@@H]2CC[C@H]1CC(OC(=O)C(CO)c1ccccc1)C2` (stereo partly specified): the outcome in test [1] was inactive.
